In PubChem BioAssay (EPA / NIEHS):
Active and inactive are the calls of the source. Rule for the calls: active = hit-call score of the fitted dose curve at least 0.9, where 1 is the maximum; inactive = score below 0.9.

Columns and labels:
[1] = BSK_3C_SRB: Viability Assessment in the BioMAP Diversity Plus: 3C Assay (AID 2283023); details: primary human endothelial cells (HUVEC);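 note: fitted both ways against DMSO so a hit may be signal rise or drop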
How it was run: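 Overt cytotoxicity is gauged in parallel confluent HUVEC cultures by SRB total-protein staining at the time of biomarker measurement, 24 h after dosing. Gain or loss of signal is fitted versus DMSO.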

[2] = read-out: Matrix Metallopeptidase 1 (MMP1), MMP1 (gene 4312); assay: BSK_BE3C_MMP1: BioMAP Diversity Plus: BE3C Assay for Matrix Metallopeptidase 1 (MMP1) Biomarker Activity (AID 2283024); details: primary human bronchial epithelial cells; actives raise or lower the signal
How it was run: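 ELISA read-out of MMP1 in human lung bronchial epithelial primary cultures, 24 h post-dose; bidirectional curve fit vs DMSO baseline, gain or loss of signal scored.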

[3] = BSK_3C_Vis: BioMAP Diversity Plus: 3C Assay for Morphology Visualization (AID 2283025); details: primary human endothelial cells (HUVEC);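 note: fitted both ways so gain or loss versus DMSO counts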;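 for AC50: light microscopy image of cell morphology used as background control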
How it was run: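 HUVEC, 3C system; light microscopy of morphology at 24 h post-dose. Bidirectional fit vs DMSO baseline. Secondary readout, background-control function.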

[4] = read-out: Pselectin, SELP (gene 6403); assay: BSK_4H_Pselectin: BioMAP Diversity Plus: 4H Assay for Pselectin Biomarker Activity (AID 2283026); details: primary human endothelial cells (HUVEC); actives raise or lower the signal
How it was run: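 HUVEC, 24 h chemical exposure; P-selectin read by ELISA. Bidirectional curve fit vs DMSO baseline; gain or loss of signal scored.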

[5] = BSK_4H_SRB: Viability Assessment in the BioMAP Diversity Plus: 4H Assay (AID 2283027); details: primary human endothelial cells (HUVEC);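 note: cells exposed to compound for 24 h before staining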;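 for AC50: curves fitted both ways versus DMSO so AC50 may be loss or gain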
How it was run: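 Cytotoxicity readout: sulforhodamine B (0.1%) staining of total protein after 10% TCA fixation, measured at 560 nm in human umbilical vein endothelium at 24 h. DMSO set the baseline; fitting was bidirectional.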

[6] = BSK_BE3C_SRB: Viability Assessment in the BioMAP Diversity Plus: BE3C Assay (AID 2283028); details: primary human bronchial epithelial cells;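 note: measured 24 h after chemical dosing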;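 for AC50: fitted both ways so AC50 may mark signal gain or loss versus DMSO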
How it was run: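 SRB total-protein staining (0.1%, after TCA fixation) of chemically dosed human bronchial epithelial primary cells at 24 h; DMSO serves as the negative control for bidirectional curve fitting.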

[7] = read-out: Thrombomodulin, THBD (gene 7056); assay: BSK_3C_Thrombomodulin: BioMAP Diversity Plus: 3C Assay for Thrombomodulin Biomarker Activity (AID 2283029); details: primary human endothelial cells (HUVEC); actives raise or lower the signal
How it was run: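 HUVEC, 3C conditions; compound 24 h; thrombomodulin by ELISA; bidirectional curve fit vs DMSO baseline; parallel SRB total-protein staining for cytotoxicity.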

[8] = read-out: Urokinase-type plasminogen activator receptor (uPAR), PLAUR (gene 5329); assay: BSK_4H_uPAR: BioMAP Diversity Plus: 4H Assay for Urokinase-type plasminogen activator receptor (uPAR) Biomarker Activity (AID 2283030); details: primary human endothelial cells (HUVEC); actives raise or lower the signal
How it was run: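 Endpoint derived via bidirectional curve fitting against DMSO baseline; readout was ELISA detection of uPAR on umbilical vein endothelial cells at 24 h post-treatment, with SRB-stained parallel cultures assessing cytotoxicity.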

[9] = read-out: Vascular endothelial growth factor receptor 2 (Homo sapiens) (UniProt P35968); assay: BSK_4H_VEGFRII: BioMAP Diversity Plus: 4H Assay for Vascular endothelial growth factor receptor 2 (VEGFR2) Biomarker Activity (AID 2283031); details: primary human endothelial cells (HUVEC); actives raise or lower the signal
How it was run: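 In this multiplexed HUVEC system, biomarker ELISA was performed after 24 h chemical exposure. Parallel SRB staining (TCA fixation, 560 nm) tracked cytotoxicity; DMSO served as baseline.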

[10] = read-out: Human Leukocyte Antigen - DR isotype (HLADR), HLA-DRA (gene 3122); assay: BSK_BE3C_HLADR: BioMAP Diversity Plus: BE3C Assay for Human Leukocyte Antigen - DR isotype (HLADR) Biomarker Activity (AID 2283032); details: primary human bronchial epithelial cells; actives raise or lower the signal
How it was run: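 Primary human bronchial epithelial cells (BE3C); 24 h chemical exposure; HLA-DR by ELISA; bidirectional curve fit vs DMSO baseline.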

[11] = read-out: Vascular cell adhesion molecule 1 (VCAM1), VCAM1 (gene 7412); assay: BSK_4H_VCAM1: BioMAP Diversity Plus: 4H Assay for Vascular cell adhesion molecule 1 (VCAM1) Biomarker Activity (AID 2283033); details: primary human endothelial cells (HUVEC); actives raise or lower the signal
How it was run: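 HUVEC, 24 h post-dose; VCAM-1 by ELISA. Bidirectional curve fit vs DMSO baseline. Parallel SRB total-protein stain (0.1% SRB after 10% TCA fixation, 560 nm) for cytotoxicity.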

[12] = read-out: Interferon-gamma inducible Protein 10 (IP10), CXCL10 (gene 3627); assay: BSK_BE3C_IP10: BioMAP Diversity Plus: BE3C Assay for Interferon-gamma inducible Protein 10 (IP10) Biomarker Activity (AID 2283034); details: primary human bronchial epithelial cells; actives raise or lower the signal
How it was run: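 ELISA readout of IP-10 in BE3C system: primary human bronchial epithelial cells, 24 h post-dosing; bidirectional curve fit vs DMSO baseline.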

[13] = read-out: Monokine induced gamma interferon (MIG), CXCL9 (gene 4283); assay: BSK_BE3C_MIG: BioMAP Diversity Plus: BE3C Assay for Monokine induced gamma interferon (MIG) Biomarker Activity (AID 2283035); details: primary human bronchial epithelial cells; actives raise or lower the signal
How it was run: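 hu bronchial epithelial 1° cells, 24 h cpd; MIG by ELISA; bidirectional fit, DMSO = baseline.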

[14] = read-out: Transforming growth factor beta 1 (TGFb1), TGFB1 (gene 7040); assay: BSK_BE3C_TGFb1: BioMAP Diversity Plus: BE3C Assay for Transforming growth factor beta 1 (TGFb1) Biomarker Activity (AID 2283036); details: primary human bronchial epithelial cells; actives raise or lower the signal
How it was run: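 Read-out: ELISA for TGF-b1 in primary human bronchial epithelial cultures, 24 h post-dose. Bidirectional curve fitting vs DMSO control; gain or loss of signal both scored.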

[15] = read-out: Plasminogen activator inhibitor-1 (PAI1), SERPINE1 (gene 5054); assay: BSK_BE3C_PAI1: BioMAP Diversity Plus: BE3C Assay for Plasminogen activator inhibitor-1 (PAI1) Biomarker Activity (AID 2283037); details: primary human bronchial epithelial cells; actives raise or lower the signal
How it was run: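 ELISA read-out of PAI-1 from human bronchial epithelial primary cells, 24 h post-dosing; bidirectional curve fit vs DMSO baseline, gain or loss of signal scored.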

[16] = read-out: urokinase plasminogen activator (uPA), PLAU (gene 5328); assay: BSK_BE3C_uPA: BioMAP Diversity Plus: BE3C Assay for urokinase plasminogen activator (uPA) Biomarker Activity (AID 2283038); details: primary human bronchial epithelial cells; actives raise or lower the signal
How it was run: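 Using confluent primary human lung bronchial epithelial cultures, we dosed chemicals, waited 24 h, then ran a uPA ELISA, fitting bidirectionally against DMSO.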

[17] = read-out: Interleukin-6 (IL6), IL6 (gene 3569); assay: BSK_CASM3C_IL6: BioMAP Diversity Plus: CASM3C Assay for Interleukin-6 (IL6) Biomarker Activity for (AID 2283040); details: primary human coronary artery smooth muscle cells; actives raise or lower the signal
[18] = read-out: Tissue plasminogen activator (tPA), PLAT (gene 5327); assay: BSK_BE3C_tPA: BioMAP Diversity Plus: BE3C Assay for Tissue plasminogen activator (tPA) Biomarker Activity (AID 2283041); details: primary human bronchial epithelial cells; actives raise or lower the signal
How it was run: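 ELISA read-out of tPA on human primary bronchial epithelial cells, 24 h post-dosing; bidirectional fit vs DMSO negative control/baseline.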

[19] = read-out: Interleukin-8 (IL8), CXCL8 (gene 3576); assay: BSK_CASM3C_IL8: BioMAP Diversity Plus: CASM3C Assay for Interleukin-8 (IL8) Biomarker Activity (AID 2283042); details: primary human coronary artery smooth muscle cells; actives raise or lower the signal;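 note: IL-8 protein level quantified by ELISA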
[20] = read-out: Urokinase-type plasminogen activator receptor (uPAR), PLAUR (gene 5329); assay: BSK_BE3C_uPAR: BioMAP Diversity Plus: BE3C Assay for Urokinase-type plasminogen activator receptor (uPAR) Biomarker Activity (AID 2283039); details: primary human bronchial epithelial cells; actives raise or lower the signal;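 note: uPAR protein level measured by ELISA on the cells; cells exposed to compound for one day before measurement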
How it was run: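 ELISA readout of uPAR on human lung primary bronchial epithelial cells, 24 h post-dosing. Bidirectional curve fit relative to DMSO vehicle baseline; gain or loss of signal both scored.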

Measured: AC50

CCCCCCc1ccc(O)cc1O
active: [1] 34.9 µM | [3] 39.8 µM | [4] 32.3 µM | [5] 32.5 µM | [6] 35.5 µM | [8] 36.6 µM | [10] 29.5 µM | [11] 31.8 µM | [12] 32.2 µM | [13] 30.9 µM | [14] 24.6 µM | [15] 31.6 µM | [16] 31.4 µM | [18] 13.2 µM
inactive: [2] | [7] | [9] | [17] | [19]

CNCc1ccc(NC(=O)c2c[nH]c3c2C(=O)CCC3)cc1
inactive: [1] | [2] | [3] | [4] | [5] | [6] | [7] | [8] | [9] | [10] | [11] | [12] | [13] | [14] | [15] | [16] | [17] | [18] | [19]

Cc1ccc(O)cc1
inactive: [1] | [2] | [3] | [4] | [5] | [6] | [7] | [8] | [9] | [10] | [11] | [12] | [13] | [14] | [15] | [16] | [20] | [17] | [18] | [19]

C[C@](N)(Cc1ccc(O)c(O)c1)C(=O)O
inactive: [1] | [2] | [3] | [4] | [5] | [6] | [7] | [9] | [10] | [11] | [12] | [13] | [14] | [15] | [16] | [20] | [17] | [18] | [19]

CC(C)=CCC/C(C)=C/CO
inactive: [1] | [2] | [3] | [4] | [5] | [6] | [7] | [8] | [9] | [10] | [11] | [12] | [13] | [14] | [15] | [16] | [17] | [18] | [19]

CCCCC(CC)COC(=O)CCCCCCCCC(=O)OCC(CC)CCCC (stereo not given)
inactive: [1] | [2] | [3] | [4] | [5] | [6] | [7] | [9] | [10] | [11] | [12] | [13] | [14] | [15] | [16] | [20] | [17] | [18] | [19]
